Sampled rows, rich in hits. Any-hit rate of the full collection: about 19%.
TDP1 cell noCPT: qHTS for Inhibitors of human tyrosyl-DNA phosphodiesterase 1 (TDP1): qHTS in cells in absence of CPT; DT40 Tdp1-/- hTDP1 cells, no CPT, ATP luminescence, 48 h; Potency, µM (highest dose often 46.2 µM), inactives show at the top dose activity change, negative = growth inhibition, most hits filed as inhibitors; 15% of 420,000 active; AID 686978, 2013; note: potency is the fitted concentration of half-maximal effect; nearly all actives have a fitted effect of over 55% in size
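Readout: luminescence from CellTiter-Glo after 30 min in the dark at RT. Cells: DT40 Tdp1-/- with stable hTDP1, 400/well. Exposure: compounds alone, ≥48 hr, 37 °C.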
HT1080NT lethal: kills 2HG-producing HT-1080-NT fibrosarcoma cells. HT-1080-NT fibrosarcoma viability, CellTiter-Glo ATP luminescence, 48 h. Potency, µM (top dose mostly 46.1 µM), for inactives: at the top dose activity, negative = less viability, usual class: cytotoxic. 1.6% of 360,000 active;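 note: NT is the 2HG producing partner of a matched IDH1 knockdown line; potency is the fitted concentration of half-maximal effect; 0% = DMSO-treated cells and -100% = media-only wells without cells; nearly all actives have a fitted effect of over 55% in size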
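Compounds were tested in concentration-response format on HT-1080-NT cells for 48 hours at 37 degrees C. Cell viability came from CellTiter-Glo luminescence; curves were classified by r2, response magnitude and activity.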
DT40 TDP1 CPT: growth inhibition of DT40 Tdp1-/-;hTDP1 cells with camptothecin (screen for TDP1 inhibitors); chicken DT40 Tdp1-/-;hTDP1 cells + 20 nM CPT, ATP luminescence, 48 h; 12% of 420,000 active; Potency, µM (titrated, usually from 46.2 µM), inactives show top-dose activity change, negative = growth inhibition, hits mostly inhibitors; note: potency is the fitted concentration of half-maximal effect; nearly all actives have a fitted effect of over 55% in size
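Chicken DT40 Tdp1-/- cells complemented with human TDP1, 400 cells/well, exposed to compounds plus 20 nM camptothecin for at least 48 h at 37 C; viability read as ATP content by CellTiter-Glo luminescence.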
IL1B secr inh: inhibitors of inflammasome signaling (IL-1 beta secretion) | THP-1 LPS/ATP IL-1B secretion, AlphaLISA, 16 h; stronger effect = lower value | activity change, % at 57.5 µM | 4.7% of 360,000 active | AID 743279; in the data active = activity change below about -50%; inconclusive = mostly about -30% to -49%
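THP-1 cells pretreated 1 hr with compounds (up to 57.5 uM final), then stimulated with LPS (250 ng/mL final) plus ATP (1.25 mM final); secreted IL-1B measured by AlphaLISA after 16 hr, decreased signal indicating inhibition.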
HT1080 IDH1KD tx: HT-1080 IDH1 knockdown cell toxicity (counter line) | HT-1080 IDH1 knockdown viability, ATP luminescence, 48 h | Potency, µM (titrated, usually from 46.1 µM), without a hit: top-dose activity, negative = toxicity, most hits filed as cytotoxic | 2% of 360,000 active;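 note: potency is the fitted concentration of half-maximal effect; 0% = DMSO wells and -100% = cell-free medium wells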
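Viability of IDH1-knockdown HT-1080 fibrosarcoma cells was assessed by CellTiter-Glo after 48 h at 37 °C with titrated compound; concentration-effect curves were classified by fit quality and response size.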
An asterisk follows results filed as active; ? = inconclusive; · = not tested or not shown; [ ] = dose if it differs, or a comment. Unless noted, calls come from the whole dose curve; as a rule, active = well fitted curve in the direction sought with a large enough effect; inconclusive = small, poorly fitted or top-dose-only effect, or another doubt; inactive = no such curve, though single readings can be large; an effect the other way counts as inactive or inconclusive. Unless noted, % is set by controls: 0 for no effect and ±100 for the full control effect.

SMILES	TDP1 cell noCPT	HT1080NT lethal	DT40 TDP1 CPT	IL1B secr inh	HT1080 IDH1KD tx
COC(=O)c1c(O)c2ccccc2[nH]c1=O	-3.9%	5.0%	-2.5%	-13.0	4.3%
N#C/C(=C\c1cc(Cl)cc(Cl)c1O)C(=O)NC1CCCCC1	?	-3.4%	20.6µM*	-1.7	-7.7%
C/C(=N/NC(=O)c1ccc(Br)o1)c1cccc(NC(=O)c2ccc(F)cc2)c1	?	-21.8%	?	?	-18.0%
COC(=O)CN(c1cc([N+](=O)[O-])ccc1OC)S(C)(=O)=O	-7.2%	16.8%	27.5%	-26.5	12.5%
CC(C)(C)NC(=O)c1ccc(NC(=O)CSc2ccccc2)cc1	-20.2%	-5.9%	-20.7%	20.6	-10.3%
COc1ccc(NC(=O)c2c(NCc3cccc(F)c3)sc3c2CCC3)c(OC)c1	10.3µM*	·	13µM*	·	·
CCN(CC)C(=O)c1c2c(nc3ccccc13)-c1ccccc1CC2	?	-5.3%	?	?	?
CCCCN(C(=O)CC1CCCC1)c1c(N)n(Cc2ccccc2)c(=O)[nH]c1=O	-15.2%	-5.3%	-10.4%	0.0	-1.0%
Cc1cccc(C)c1Nc1nnc(SCc2nc3ccccc3c(=O)[nH]2)s1	?	?	?	29.1	?
CCOC(=O)C1(Cc2ccccc2)CCCN(C(=O)c2ccc(-n3ccnc3)cc2)C1 (stereo not given)	?	3.6%	?	-9.5	1.4%
COc1cc(OC)c2nc(-c3cc4c(c(OC)c3)OCCN(Cc3cn(C)nc3C)C4)cc(C)c2c1	?	·	-6.5%[9.04 µM]	·	·
Cc1nc2c(c(=O)c3ccccc3n2C)c(=O)n1-c1ccc(F)cc1	?	-0.2%	-4.6%	0.0	2.0%
COc1ccc(NC(=O)c2cc3c(-c4ccc(OC)c(OC)c4)nn(C)c3s2)cc1OC	20.6µM*	?	18.4µM*	?	?
COc1cccc(CN(CC(=O)NCc2ccccc2)C(=O)c2csnn2)c1	-21.6%	-12.8%	1.4%	14.0	-24.2%
O=C(Cc1csc(Nc2nc(=S)[nH]c3ccccc23)n1)N1CCN(c2cccc(Cl)c2)CC1	14.6µM*	?	14.6µM*	64.0	-16.8%
COc1cc(S(=O)(=O)N2CCOCC2)ccc1NC(=O)CN1c2cccc3cccc(c23)S1(=O)=O	-9.5%	-0.4%	17.6%	24.6	0.2%
Cc1ccc(NC(=O)CSc2ncc3c(n2)-c2ccccc2N(C)S3(=O)=O)c(Cl)c1	0.651µM*	·	0.731µM*	·	·
Cc1cc(C)cc(-n2ccn(Cc3ccccc3C)c(=O)c2=O)c1	-28.6%	·	-20.8%	·	·
COc1ccc(-c2cc(C(F)F)n3ncc(C(=O)n4ccnc4C)c3n2)cc1	18.4µM*	-24.6%	14.6µM*	-21.3	?
COc1ccc(Cl)cc1C(=O)NNC(=O)c1nn(C)c(=O)c2ccccc12	16.4µM*	-17.5%	?	20.5	?
CC(C)(C)c1ccc(O)c(N=Cc2cccc([N+](=O)[O-])c2)c1	?	5.4%	?	·	12.0%
Cn1c(=O)c2sc3c(c2n(CC(=O)Nc2ccccc2)c1=O)COC(C)(C)C3	7.1%	7.9%	1.0%	39.0	15.8%
Cc1ccc2c(C)c(C(=O)NCC(c3ccc(Cl)cc3)N3CCOCC3)oc2c1 (stereo not given)	11.6µM*	·	14.6µM*	·	·
Cc1nc2cc(C(F)(F)F)ccc2n1CCNc1nc(-c2ccc([N+](=O)[O-])c(Cl)c2)cs1	20.6µM*	?	?	?	?
Clc1cccc(Cc2c(-c3ccco3)nc3c4ccccc4ccn23)c1	?	?	?	-2.2	?
SMILES	TDP1 cell noCPT	HT1080NT lethal	DT40 TDP1 CPT	IL1B secr inh	HT1080 IDH1KD tx
COc1cc(-c2cc(=O)c3c(C)cc(O)cc3o2)cc(OC)c1OC	8.2µM*	12.0%	?	14.2	13.8%
CCOc1ccc(-n2c(SCc3ccc(C#N)cc3)nnc2-c2cccnc2)cc1	-18.8%	-19.6%	3.2%	-21.0	-11.7%
CC(C)(C)c1cccc(P(=O)(c2ccccc2)c2ccccc2)c1O	-9.1%	-22.0%	2.5%	-71.0*	-6.0%
CC(C)Cc1nc(N2CCN(C(=O)C(C)C)CC2)c(C#N)c2c1CCC2	?	-0.5%	20.6µM*	-12.1	-17.3%
COC(=O)c1cc2oc3ccccc3c2n1Cc1nc(-c2ccc(Cl)cc2)oc1C	-11.6%	·	-9.1%	·	·
CCn1cc(C(=O)NCc2ccc(C)cc2)c(=O)c2cc(S(=O)(=O)N3CCCCCC3)ccc21	20.6µM*	·	14.6µM*	·	·
c1ccc(-c2sc3ccccc3c2-c2ccc(OCCN3CCOCC3)cc2)cc1	?	-0.2%	-27.7%	0.2	-1.6%
Cc1ccc(-c2cc(-c3ccccc3Cl)c(C#N)c(N)n2)o1	?	-1.7%	?	?	-18.0%
CCn1c2ccccc2c2cc(NC(=O)COc3cc(C)ccc3C)ccc21	9.2µM*	·	?	·	·
CCc1ccc2c(Cl)c(C(=O)N/N=C/c3c[nH]c4ccccc34)sc2c1	?	?	20.6µM*	-50.1*	1.9%[9.24 µM]
Cc1cc(C)cc(NC(=O)CSc2oc(-c3ccccc3)nc2S(=O)(=O)c2ccccc2)c1	23.1µM*	·	18.4µM*	·	·
CCCCn1c(N)c(N(CC(C)C)C(=O)c2cccs2)c(=O)[nH]c1=O	-15.0%	-3.5%	-14.1%	7.2	-6.9%
COc1cccc(/C=N/Nc2ncnc3scc(-c4ccccc4)c23)c1O	1.46µM*	?	1.03µM*	45.7	?
CCOc1ccc(NC(=S)N(CCCN2CCOCC2)Cc2cn(C)c3ccccc23)cc1	14.6µM*	-11.2%	?	-11.4	-8.3%
COc1ccc(N2CCN(C(=O)CNC(=O)c3cccc(Br)c3)CC2)cc1	14.6µM*	3.7%	?	10.4	7.5%
CCOc1cc(CNC2CCCC2)ccc1OCc1ccccc1Cl	20.6µM*	12.1%	13µM*	-88.5*	-15.5%
O=C(NNc1ccccc1C(F)(F)F)c1sccc1Br	-7.4%	-2.7%	-4.7%	12.7	-1.5%
CCOc1cc(CN2CCC(n3nccc3NC(=O)C3CC3)CC2)ccc1O	2.0%	3.3%	1.9%	12.4	11.3%
CCOC(=O)c1ccccc1NC(=O)COC(=O)c1cc([N+](=O)[O-])ccc1N1CCOCC1	6.51µM*	-6.1%	?	?	-14.5%

Screens: PubChem, National Center for Advancing Translational Sciences (NCATS)
